# Data reported in the supplement of paper PMC4166925.
# ± gives the standard deviation of the averaged measurements. Over roughly 33,000 sequences, “E-score (dimensionless, -0.5 to 0.5)” has its median near -0.049; the highest 2% begin near 0.37. For the sample, the highest values were picked, then their nearest neighbours and some sequences at random.
# Test system: T1, PmTbr T-box DNA-binding domain (GST fusion)
# T1 sequence: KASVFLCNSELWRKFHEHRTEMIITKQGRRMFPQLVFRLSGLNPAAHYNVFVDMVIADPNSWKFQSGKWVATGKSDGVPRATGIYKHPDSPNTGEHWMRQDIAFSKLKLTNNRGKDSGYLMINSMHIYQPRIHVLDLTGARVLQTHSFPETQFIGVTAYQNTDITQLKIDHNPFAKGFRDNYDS
# Assay: PBM E-score of 8-mer (E-score (dimensionless, -0.5 to 0.5)); Tbr is Tbrain of the sea star Patiria miniata (Pm) or the sea urchin Strongylocentrotus purpuratus (Sp); higher = stronger binding preference
# Settings: the construct has about 5 more residues each side
# Description: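 Universal protein-binding microarray (Agilent AMADID 016060, 60-bp probes with a 35-bp variable region) incubated with 200 nM GST-fused Patiria miniata Tbr T-box DNA-binding domain (residues 272-466) in PBS pH 7.5. Scored for every ungapped 8-mer (given with its reverse complement) by the Universal PBM Analysis Suite as E-score (modified Wilcoxon-Mann-Whitney enrichment, range -0.5 to 0.5; >0.45 counts as bound) and Z-score of median probe intensity. Two replicate arrays (datasets 1 and 2).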
row,Sequence,PBM E-score of 8-mer
1,TGCGAAAA,0.391 ± 0.03
2,GCATTGCA,-0.0859 ± 0.03
3,CAAACCCC,-0.155 ± 0.069
4,AGAGTGCA,0.0698 ± 0.0037
5,ATGTGACC,0.112 ± 0.052
6,AGCTGTCA,0.3661 ± 0.003
7,AGCAAACA,0.0237 ± 0.023
8,CTGAAACC,-0.0317 ± 0.0024
9,AAGTGGCG,0.3473 ± 0.0029
10,CTCGACAA,0.131 ± 0.017
11,AAGGTTAC,-0.145 ± 0.017
12,ACGGTGAG,0.12 ± 0.014
13,GGACGCAC,-0.0479 ± 0.052
14,ACACTGTG,0.227 ± 0.0059
15,CAACCGAG,0.0284 ± 0.0078
16,GGTGTAAC,0.363 ± 0.027
17,GAGTGTAA,0.169 ± 0.061
18,GTCTACGA,-0.127 ± 0.013
19,TTAGTAAA,-0.0101 ± 0.081
20,GGCTAACA,0.179 ± 0.019
21,GGTGGGCA,0.0512 ± 0.038
22,GAGGTGGC,0.372 ± 0.036

row,Sequence,PBM E-score of 8-mer
1,CCAGAGCC,-0.17 ± 0.0096
2,GAGGAATA,-0.274 ± 0.02
3,CTACAGGC,-0.125 ± 0.0056
4,AATCGCGC,0.311 ± 0.024
5,CAGCGCTG,0.0573 ± 0.064
6,CACACTCA,0.3814 ± 0.0034
7,ATAGCCAA,-0.2 ± 0.05
8,AACGTGTC,0.4102 ± 0.0015
9,GTGAAACA,0.188 ± 0.036
10,AAATGTGG,0.0797 ± 0.052
11,ACACCTGT,0.472 ± 0.00061
12,GTGTTAAC,0.438 ± 0.017
13,AAGTGTAC,0.0291 ± 0.019
14,CCGGTTAC,-0.0412 ± 0.0065
15,AGTGCCAG,0.2664 ± 0.0016
16,GCACCCGC,0.333 ± 0.012
17,CCTGTTAA,0.185 ± 0.023
18,ACCATTCG,0.233 ± 0.04
19,CAGTGTTC,-0.0572 ± 0.047
20,AGGCACGG,-0.0977 ± 0.04
21,CTGTTCTC,0.0542 ± 0.017
22,TAGAACGA,-0.136 ± 0.028

row,Sequence,PBM E-score of 8-mer
1,CGTGACGA,0.331 ± 0.031
2,ACGATAAA,0.122 ± 0.051
3,AAGGTGCG,0.45 ± 0.014
4,AGATGTGC,0.163 ± 0.018
5,ACGCCTGG,0.236 ± 0.015
6,CAGGTGAG,0.422 ± 0.007
7,ACTGACAT,0.0983 ± 0.064
8,ATGTCAGC,0.00315 ± 0.0099
9,ACAAGTAT,0.112 ± 0.028
10,CCACTTCC,0.0762 ± 0.022
11,GACCTATC,-0.0538 ± 0.05
12,GATTCAGA,-0.206 ± 0.0085
13,GCCGTGCC,0.0438 ± 0.036
14,AACACCGC,0.287 ± 0.0081
15,ACAACACT,0.37 ± 0.016
16,ACACGTCG,0.391 ± 0.018
17,ACGGCTCT,-0.15 ± 0.033
18,GAGACACA,0.053 ± 0.046
19,AGGTGAAA,0.347 ± 0.022
20,TATCTACA,-0.0338 ± 0.029
21,AATCTAAA,-0.0399 ± 0.05
22,GAGGTGGA,0.0566 ± 0.0027

row,Sequence,PBM E-score of 8-mer
1,ACACCGGT,0.22015 ± 2.8e-05
2,CGAGACTC,0.0667 ± 0.093
3,CTGCGACA,0.172 ± 0.015
4,CGGTGATA,0.187 ± 0.0068
5,ATATGGCC,-0.235 ± 0.066
6,GGTTGTCA,0.342 ± 0.0085
7,TGCAGGAA,-0.153 ± 0.036
8,ACCCCGCC,0.119 ± 0.051
9,GGTGTTGA,0.4746 ± 0.0036
10,ACACCCAA,0.368 ± 0.035
11,TGACACCA,0.427 ± 0.02
12,CATTCACA,0.385 ± 0.0049
13,GTGAGAAC,0.44 ± 0.0046
14,AACTCAAC,-0.0361 ± 0.029
15,ATCCCGCG,-0.042 ± 0.095
16,GCCTGTGA,0.107 ± 0.014
17,CAAAGGTA,-0.133 ± 0.035
18,CACACACA,0.303 ± 0.0096
19,AAGGTGGA,-0.0394 ± 0.074
20,CACAGGTA,0.163 ± 0.029
21,AGCGTTGA,0.102 ± 0.055
22,CGAGGTTA,0.0486 ± 0.017
